Here are results for 26 compounds from paper PMC5540273 (PLoS ONE, 2017).

The test system of test [1] is AAK1. Conditions: concentration: 1 μM, replicates: in singlicate; n = 1.
Test [2] has as its system ABL1-nonphosphorylated. The note with it: concentration: 1 μM, replicates: in singlicate; n = 1.
For test [3], the system named is ABL1-phosphorylated. The note with it: concentration: 1 μM, replicates: in singlicate; n = 1.
The subject of test [4] is ABL2. Conditions: concentration: 1 μM, replicates: in singlicate; n = 1.
Test [5] deals with WNK4.
Test [6] deals with T1, p38-alpha.
T1 construct: gene MAPK14

The subject of test [7] is T2, YSK4.
T2 construct: gene MAP3K19

Test [8] deals with TNNI3K.
Test [9] relates to T3, VPS34.
T3 construct: gene PIK3C3

Test [10] relates to TYK2(JH2domain-pseudokinase).
Test [11] has as its system TYK2(JH1domain-catalytic).
In test [12] the test system is VRK2.
Test [13] relates to TYRO3.
In test [14] the test system is T4, YES.
T4 construct: gene YES1

Test [15] relates to T5, VEGFR2.
T5 construct: gene KDR

The subject of test [16] is T6, p38-gamma.
T6 construct: gene MAPK12

As a reminder, the Kd is the equilibrium constant for the complex coming apart.
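For %Inh in this document: KINOMEscan kinase panel screen.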
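For Kd in this document: kd values determined as follow-up on hits from a single-replicate KINOMEscan panel screen.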

On to `COc1ccc(-n2cnc3c(N)ncnc32)cc1` [SKF-97236], for which the “%Inh” value amounted to 15% in test [1], 28% in test [2], 1% in test [3] and 10% in test [4].
As to `OCCCNc1nccc(-c2c(-c3cccc(C(F)(F)F)c3)nn3cc(C(F)(F)F)ccc23)n1` [GW630813], the Kd in test [5] was > 10000 nM; in [6], 1300 nM. For the same compound, the “%Inh” value in test [1], in test [2], in [3] and in test [4] was 0% throughout.
Compound `O=C(Nc1n[nH]c2nc(-c3ccccc3)c(Br)cc12)C1CC1` [SB-708998] came in with a dissociation constant (Kd) in test [7] of 640 nM. Besides, the “%Inh” value was 8% in test [1], 43% in test [2], 11% in [3] and 2% in [4].
Consider `Cl.c1ccc(Cn2cnc3cc(Nc4ncnc5ccccc45)ccc32)cc1` [GW272142], for which the “%Inh” value is recorded as 5% in test [1], 0% in test [2], 0% in test [3] and 9% in test [4].
`O=C(Nc1ccc2c(c1)OCO2)NC1CCN(c2ccnc(NCc3ccc(F)cc3)n2)CC1` [GSK1379859]: the “%Inh” value in [1], in test [2], in test [3] and in [4] was 0% each time.
For `Nc1nc(-c2ccccc2F)c(-c2ccnc3ccccc23)s1` [GW560459], the figures for the Kd in [8] and in test [6] were > 10000 nM and 240 nM, respectively. Also, the “%Inh” value in test [1] worked out at 12%; in test [2], 0%; in test [3] it was 0%; in test [4], 3%.
Take `Cc1ccc(-c2ccc3c(ccc4sc5c(c43)NC[C@@H](C)N=C5N(C)C)n2)cn1`: the “%Inh” value in test [1], in test [2], in [3] and in [4] was 0% each time.
`O=c1cc(N2CCOCC2)nc2n(Cc3ccc(F)c(Cl)c3)ccn12` [GSK2297099] came in with a Kd in [9] of 15 nM. For the same compound, the “%Inh” value in test [1] came out at 24%; in test [2], 0%; in [3], 0%; in [4], 0%.
With `Nc1n[nH]c2ncc(-c3ccccc3)cc12` [SB-517081], the Kd in test [10] was 950 nM. For the same compound, the “%Inh” value was 36% in test [1], 0% in test [2], 18% in [3] and 17% in test [4].
On to `Cc1nc(N(C)[C@H]2CN(C(=O)CC#N)CC[C@H]2C)c2cc[nH]c2n1`, for which the “%Inh” value in test [1] was found to be 0%; in [2], 1%; in [3] it was 2%; in test [4], 1%.
In the case of `CN1C(=O)C(Nc2ccccc2)=C(c2ccccc2)C1=O` [SB-300079], the “%Inh” value in [1] worked out at 0%; in test [2], 0%; in test [3] it was 6%; in test [4], 0%.
Regarding `Nc1ncnc2c1ncn2-c1cccc(F)c1` [SKF-97560], in test [8], the Kd was > 10000 nM. The “%Inh” value in test [1] is 0%; in test [2] it was 9%; in test [3], 14%; in test [4], 8%.
`COc1ccc(Nc2nccc(N3CCC(NS(=O)(=O)c4ccc(NC(C)=O)cc4)C3)n2)cc1` (centres unmarked) [GSK1379729]: the Kd in test [8] was > 10000 nM; in [11] it was 86 nM; in test [9] it was 97 nM; in test [6], > 10000 nM. Also, the “%Inh” value in test [1] came to 0%; in test [2] it was 0%; in test [3], 0%; in test [4], 20%.
In [7], `O=C(Nc1n[nH]c2nc(-c3ccccc3)c(Cl)cc12)C1CC1` [SB-734909] returned a Kd of 7700 nM. Moreover, the “%Inh” value in test [1] turned out to be 28%; in test [2], 76%; in test [3], 57%; in [4] it was 0%.
`CN1C(=O)C(Nc2cc(Cl)c(O)c(Cl)c2)=C(c2ccc(Cl)cc2)C1=O` [SB-404321]: the dissociation constant (Kd) in [12] is > 10000 nM. The “%Inh” value in test [1] is recorded as 0%; in test [2] it was 30%; in [3], 0%; in test [4], 0%.
As for `CCC(=O)c1c(-c2ccccc2)c2cc(Cl)ccc2c(=O)n1Cc1cc(S(C)(=O)=O)n(CC(N)=O)n1`, the “%Inh” value in test [1] is 0%; in test [2], 44%; in test [3] it was 9%; in test [4], 0%.
On to `O=C(Nc1n[nH]c2cc(-c3ccccc3F)ccc12)C1CC1` [SB-733371], for which the affinity in [7], expressed as Kd, was 200 nM. Besides, the “%Inh” value in test [1] is 9%; in test [2], 46%; in [3], 21%; in [4] it was 9%.
As for `CCn1c(-c2nonc2N)nc2ccccc21` [SB-693162/GW549034], in test [7], the Kd turned out to be 10 nM. The “%Inh” value in test [1] is 29%; in [2], 53%; in [3], 27%; in test [4], 0%.
In the case of `CCC(=O)c1c(-c2ccccc2)c2cc(Cl)ccc2c(=O)n1Cc1cc(S(C)(=O)=O)n(CC(F)F)n1`, the “%Inh” value is listed as 0% in [1], 23% in test [2], 2% in [3] and 0% in [4].
With `COc1cc(OC)cc(-c2cc3cnc(N)nc3nc2NC(=O)NC(C)(C)C)c1`, the Kd in test [13] and in [14] was > 10000 nM throughout. Moreover, the “%Inh” value was determined as 15% in test [1], 39% in [2], 0% in test [3] and 0% in test [4].
With `COc1ccc(CNC(=O)NC2CCN(c3ccnc(Nc4ccc(F)cc4)n3)C2)cc1` (centres unmarked) [GSK1379706], the “%Inh” value worked out at 32% in test [1], 0% in test [2], 0% in test [3] and 2% in test [4].
Regarding `COc1cc2ncn(-c3cc(OCc4ccncc4Br)c(C(N)=O)s3)c2cc1OC` [GW854278], the “%Inh” value in [1] is 17%; in [2], 15%; in [3] it was 0%; in test [4], 5%.
In the case of `COC(=O)c1c(-c2ccccc2)c2cc(C)ccc2c(=O)n1Cc1ccccc1`, the “%Inh” value in test [1] stood at 1%; in test [2], 53%; in [3] it was 0%; in test [4], 6%.
As to `Cc1ccccc1COc1cc(-n2cnc3cc(Cl)ccc32)sc1C(N)=O` [GW813349], the dissociation constant Kd in test [9] is > 10000 nM. The “%Inh” value in test [1] is 2%; in test [2], 9%; in [3], 14%; in test [4], 13%.
In test [15], `COc1cc2nccc(Nc3ccc(OCc4ccc(NC(C)=O)cc4)cc3)c2cc1OC.Cl` [GW440135] returned a Kd of 53 nM. In addition, the “%Inh” value in test [1] is reported as 0%; in [2], 17%; in [3], 0%; in [4], 4%.
In the case of `COc1ccc(-c2cc3c(C)nc(N)nc3n([C@H]3CC[C@H](O)CC3)c2=O)cn1`, the Kd in test [16] was > 10000 nM. The “%Inh” value in [1], in [2], in [3] and in [4] was 0% in each case.
